# Measured values reported in the supplement of paper PMC7801607.
# Assays:
# CHO = assay: % viability of CHO cells (MTT); higher = less toxic; conditions: 48 h
# In short: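 CHO cells were plated at 10^6 cells/well in 200 µL and allowed to attach overnight. Fresh medium with compound at 2 or 20 µM then replaced the old medium for 48 h. Percent viability, relative to untreated cells, came from a colorimetric tetrazolium (MTT) readout.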
# HepG2-A16-CD81 = assay: % inhibition of HepG2 viability (CellTiter-Glo); higher = more toxic; conditions: 5 µM
# [1] = test system: Plasmodium falciparum NF54 stage IV/V gametocytes; assay: % inhibition of gametocyte viability (PrestoBlue); higher = more inhibition; conditions: 48 h
# In short: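 In a single run, percent inhibition of gametocyte viability was calculated relative to vehicle and kill controls. The wells held 100 µL of Stage IV/V NF54 gametocytes at 2% gametocytaemia and 5% haematocrit, with compound at 1 or 5 µM. Plates stood at 37 °C in hypoxic conditions for 48 h. After that, 10 µL PrestoBlue was added for 2 h, and 70 µL of supernatant was transferred for fluorescence reading at 612 nm.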
# [2] = test system: Plasmodium falciparum NF54 asexual blood stage; assay: % inhibition of asexual blood stage proliferation (pLDH); higher = more inhibition; conditions: 72 h
# In short: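 Percent inhibition of asexual proliferation, normalised to controls, was determined in a screen repeated on two separate occasions. Plasmodium falciparum NF54 ring-stage cultures (1% haematocrit, 2% parasitaemia) received compound at 2 or 20 µM and were incubated for 72 h at 37 °C under 4% CO2, 3% O2 and 93% N2. A colorimetric parasite lactate dehydrogenase readout at 620 nm gave survival.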
# [3] = test system: Plasmodium falciparum NF54 stage IV/V gametocytes; assay: % inhibition of gametocyte viability (ATP bioluminescence); higher = more inhibition; conditions: 24 h
# In short: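 Enriched stage IV/V NF54 gametocytes were exposed to compound at 1 or 5 µM for 24 h at 37 °C in 96-well plates. Percent inhibition of gametocyte viability was derived from a bioluminescent ATP readout, normalised to controls within a single run.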
# [4] = test system: Plasmodium falciparum NF54 stage IV/V gametocytes; assay: % inhibition of gametocyte viability (luciferase reporter); higher = more inhibition; conditions: 48 h
# In short: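 Percent inhibition was normalised to controls from a single run. Stage IV/V gametocytes of the NF54-Pfs16-GFP-Luc line, at 2% gametocytaemia and 2% haematocrit, were exposed to compound at 1 or 5 µM for 48 h at 37 °C under stationary, hypoxic conditions. Luminescence was then read from 30 µL lysate mixed with 30 µL Promega luciferin substrate on a GloMax-Multi+ reader with 10 s integration.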
# [5] = test system: Plasmodium berghei ANKA liver stage in HepG2-A16-CD81; assay: % inhibition of liver stage parasite viability (luciferase); higher = more inhibition; conditions: 5 µM; 48 h
# Description: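 Single-concentration screen of the MMV Pandemic Response Box. P. falciparum NF54 asexual blood stages: pLDH assay, 72 h at 37 °C, 2 and 20 µM, n=2. Stage IV/V gametocytes (NF54): luciferase reporter (NF54-Pfs16-GFP-Luc, 48 h), ATP bioluminescence (24 h) and PrestoBlue (48 h) at 1 and 5 µM, n=1. P. berghei liver stage (luciferase in HepG2-A16-CD81, 48 h post infection) at 5 µM, n=4. All normalised to DMSO and kill controls as % inhibition.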
# 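Throughout, for % inhibition of HepG2 viability (CellTiter-Glo): HepG2-A16-CD81 hepatoma cells plated as in the liver-stage assay but without sporozoites, with DMSO wells as negative and 25 µM puromycin as positive control.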
SMILES,% viability of CHO cells (CHO; 2 µM),% viability of CHO cells (CHO; 20 µM),% inhibition of HepG2 viability (HepG2-A16-CD81),% inhibition of gametocyte viability ([1]; 1 µM),% inhibition of gametocyte viability ([1]; 5 µM),% inhibition of asexual blood stage proliferation ([2]; 2 µM),% inhibition of asexual blood stage proliferation ([2]; 20 µM),% inhibition of gametocyte viability ([3]; 1 µM),% inhibition of gametocyte viability ([3]; 5 µM),% inhibition of gametocyte viability ([4]; 1 µM),% inhibition of gametocyte viability ([4]; 5 µM),% inhibition of liver stage parasite viability [5]
CCc1oc2ccccc2c1C(=O)c1ccc(O)cc1,152%,112%,9.97%,< 0%,17.5%,29.1%,6.67%,< 0%,< 0%,< 0%,9.06%,39.9%
O=C(NC(=O)N1CCCc2ccccc21)c1cccc(Cl)c1,99.8%,116%,1.03%,< 0%,< 0%,-12.6%,10.3%,< 0%,< 0%,< 0%,< 0%,11.4%
Nc1nc2c(ncn2/C=C2/CC2(CO)CO)c(=O)[nH]1,102%,5.45%,-5.92%,10.2%,7.42%,6.02%,5.03%,< 0%,< 0%,< 0%,1.19%,9.21%
O=C(O)COc1cccc2c1CC[C@](O)(COC(=O)N(c1ccccc1)c1ccccc1)C2,92.5%,105%,-9.51%,23.2%,25.8%,11.3%,-4.41%,< 0%,< 0%,1.62%,< 0%,13.6%
CNC(=O)C1O[C@@H](n2cnc3c(NCc4cccc(I)c4)nc(Cl)nc32)[C@H](O)[C@@H]1O (stereo partly specified),97.5%,132%,-10.3%,12.5%,24.1%,33.8%,63%,< 0%,< 0%,< 0%,< 0%,19.8%
CCCCSc1nc(N)c2[nH]c(=O)c(=O)n(Cc3ccccc3)c2n1,114%,55.2%,4.02%,1.71%,21.9%,14.9%,14.6%,< 0%,< 0%,< 0%,< 0%,-9.6%
CC(C)(C)c1ccc(Oc2ccc(N)cc2)cc1,130%,58.8%,-4.14%,< 0%,67%,-4.84%,55.8%,< 0%,< 0%,66.9%,89.3%,54.4%
CN(C/C=C/C#CC(C)(C)C)Cc1cccc2ccccc12,101%,117%,-4.35%,< 0%,< 0%,-1.71%,61.2%,< 0%,< 0%,< 0%,< 0%,29.1%
O=P(O)(O)C(CCCc1cccc(Oc2ccccc2)c1)S(=O)(=O)O (stereo unspecified),113%,109%,-5.33%,12.4%,30.6%,34.7%,69.9%,< 0%,< 0%,< 0%,3%,9.62%
CCC(CC)[C@H](NC(C)=O)[C@@H]1[C@H](O)[C@@H](C(=O)O)C[C@H]1NC(=N)N,88.2%,59.8%,-1.38%,< 0%,< 0%,31%,22.4%,< 0%,< 0%,0.62%,2.25%,24.4%
CN(O)C(=O)c1cc2c(CN3CCC[C@H]3C(N)=O)cn(Cc3ccc(F)cc3)c2cn1,96%,119%,-5.55%,31.6%,30.7%,16.8%,52.7%,< 0%,< 0%,< 0%,< 0%,24.6%
OB1OCc2cc(Cl)ccc21,90.1%,100%,-4.78%,< 0%,< 0%,2.76%,-5.4%,< 0%,< 0%,< 0%,< 0%,23.6%
O=C1[C@H](CC[C@H](O)c2ccc(F)cc2)[C@@H](c2ccc(O)cc2)N1c1ccc(F)cc1,94.9%,113%,-3.46%,< 0%,< 0%,43.1%,61%,< 0%,< 0%,2.9%,4.53%,27.4%
CC1(C)CC(NC(=O)C(=O)Nc2ccc(Cl)cc2)CC(C)(C)N1,87.7%,57.9%,-9.07%,22.5%,17.1%,-0.102%,60.5%,0.497%,3.94%,3.24%,13.9%,31.6%
COc1cc(Cc2cnc(N)nc2N)cc(OC)c1OC,111%,126%,1.34%,4.58%,22.2%,23.4%,33.1%,0.869%,< 0%,< 0%,< 0%,66.4%
N[C@@H]1CN(c2c(F)cc3c(=O)c(C(=O)O)cn([C@@H]4C[C@@H]4F)c3c2Cl)CC12CC2,94.4%,69.3%,-1.55%,< 0%,10.3%,36.2%,99.6%,< 0%,< 0%,0.138%,< 0%,-19.2%
O=S(=O)(NCB(O)O)c1ccc(-c2nnn[nH]2)cc1C(F)(F)F,86.3%,66.1%,3.27%,18%,9.79%,29.1%,28.6%,< 0%,< 0%,1.13%,3.64%,29.3%
NS(=O)(=O)c1ccc(NC(=O)NC(c2ccccc2)c2ccccc2)cc1,258%,58.6%,4.57%,< 0%,7.57%,3.15%,82.5%,< 0%,< 0%,< 0%,< 0%,19.3%
